TEAD-YAP inh: TEAD-YAP interaction inhibition, primary screen, TEAD-YAP interaction inhibitor project, luminescence, HEK-TIYL cells; TEAD-Gal4/YAP UAS-luciferase luminescence; inhibition, % at 9.12 µM; hit rate 1.4% among 640,000; AID 1259422, 2018; in the data active = inhibition above about 32%;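 also: 0% = median of test compound wells and 100% = reference inhibitor wells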
FBW7 activator: FBW7 E3 ligase activators, primary screen, biochemical, AlphaScreen, human; AlphaScreen FBW7–phospho-cyclin E peptide binding, activator screen; F-box/WD repeat-containing protein 7 (Homo sapiens), Q969H0; normalized activity (activation), % at 26.1 µM; hit rate 0.13% among 650,000; in the data active = normalized activity above about 1.9%;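 also: purified mutant Fbw7 with reduced substrate affinity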
GPR151 activ: activators of human GPR151, primary screen, cell-based, PathHunter beta-arrestin, luminescence; PathHunter beta-arrestin GPR151 cells; activation, % at 11.2 µM; hit rate 1% among 650,000; AID 1508602, 2020; in the data active = activation above about 4.9%;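 also: 0% = median of compound wells and 100% = cells with positive control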
MITF inh: MITF inhibitors, primary screen, biochemical, AlphaScreen, human; Microphthalmia-associated transcription factor (Homo sapiens), O75030; inhibition, % at 2.6 µM; AlphaScreen MITF homodimerization, bead proximity signal; hit rate 0.91% among 650,000; AID 1259374, 2018; in the data active = inhibition above about 50%;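 also: 0% = vehicle wells with protein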
Target sequence (O75030 whole entry, looked up): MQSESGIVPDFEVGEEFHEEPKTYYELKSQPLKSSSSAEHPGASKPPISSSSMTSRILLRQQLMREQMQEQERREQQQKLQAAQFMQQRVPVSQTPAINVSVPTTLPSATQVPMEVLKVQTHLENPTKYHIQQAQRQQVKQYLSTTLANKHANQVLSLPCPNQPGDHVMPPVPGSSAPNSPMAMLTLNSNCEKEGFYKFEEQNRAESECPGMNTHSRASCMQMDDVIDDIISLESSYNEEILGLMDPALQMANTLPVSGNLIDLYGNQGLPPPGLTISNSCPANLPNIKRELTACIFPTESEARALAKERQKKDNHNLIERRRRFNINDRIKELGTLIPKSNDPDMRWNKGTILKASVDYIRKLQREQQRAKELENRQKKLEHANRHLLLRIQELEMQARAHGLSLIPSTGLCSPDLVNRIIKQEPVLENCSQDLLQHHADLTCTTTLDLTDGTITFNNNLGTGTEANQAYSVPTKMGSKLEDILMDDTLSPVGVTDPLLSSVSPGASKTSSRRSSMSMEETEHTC
MITF confirm: MITF inhibitors, retest of hits, confirmation, biochemical, AlphaScreen, triplicate; shares compounds with MITF inh; AlphaScreen MITF homodimerization, biotin/His-MITF beads; inhibition, % at 2.6 µM; hit rate 16% among 4,700; AID 1259372, 2018;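 active = inhibition above a cutoff derived from the DMSO control wells, cut at about 28% in these data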;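 also: 0% = MITF dimer wells with DMSO only; inhibitors lower the bead chemiluminescence by keeping MITF from dimerizing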
AS interf DR: AlphaScreen optical interference compounds, dose response, counter-screen, biochemical, HTS. AlphaScreen optical interference counterscreen, cell-free. hit rate 6% among 480. shares compounds with MITF inh. IC50, µM. AID 1259373, 2018; call rule not given here
AS interf ctr: AlphaScreen optical interference compounds, counter-screen for MITF inhibitor project, biochemical, triplicate; inhibition, % at 2.6 µM; hit rate 7.6% among 4,700; LysRS AlphaScreen counterscreen, signal interference; shares compounds with MITF inh;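 active = inhibition above a cutoff derived from the DMSO control wells, cut at about 30% in these data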
* hit, by the source's call; · = no result shown. Compounds with a hit are over-represented: about 3.4% of the library has one in this group of screens.

SMILES	TEAD-YAP inh	FBW7 activator	GPR151 activ	MITF inh	MITF confirm	AS interf ctr	others
CCOC(=O)C1C2NC(=S)N(c3cccc(Cl)c3)C1(C)Oc1c(OC)cccc12 (stereo not drawn)	3.4	-0.2	-1.3	51.7*	34.2*	15.0	AS interf DR=>5.09
O=C(CN1CCN(C(=O)Cc2ccc(F)cc2)CC1)c1cccs1	6.9	-0.4	-0.7	23.8	·	·
CC(=O)Nc1cc(CNC(C)Cc2ccc(F)cc2)cc(C(=O)N2CCN(C)CC2)c1 (stereo not drawn)	0.2	0.2	-1.1	0.0	·	·
CCOC(=O)C1C2NC(=S)N(c3ccccc3OC)C1(C)Oc1c(OCC)cccc12 (stereo not drawn)	-0.8	0.0	-1.1	16.3	·	·
Nc1ncnc2c1ncn2[C@@H]1O[C@H](COP(=O)(O)CP(=O)(O)OP(=O)(O)O)[C@H](O)C1O (stereo partly drawn)	-3.9	-0.2	-1.5	10.6	·	·
COc1cccc(CN2CCN(Cc3ccccc3Cl)CC2)c1	-11.4	0.0	-0.3	85.7*	25.8	13.2
COc1ccccc1CCNCc1ccc([N+](=O)[O-])cc1	10.4	-0.1	0.0	35.3	·	·
CN1CCN(CC#CCOc2ccc(Cl)cc2)CC1	-8.3	0.0	-1.2	53.9*	8.8	11.5
CCN1CCN(Cc2c(C)noc2C)CC1	1.4	-0.2	-0.6	83.0*	13.4	15.4
CCC1(CC)C(=O)NC(=NCc2ccc(OC)cc2)N(C)C1=O	-0.2	-0.1	0.5	5.4	·	·
COc1ccccc1-n1c(/C=C/c2cccc(Br)c2)nc2ccccc2c1=O	6.8	0.1	1.5	7.0	·	·
Cc1ccc(-n2c(C)nc3ccc(Cl)cc3c2=O)cc1	-1.8	-0.1	-0.1	2.7	·	·
CCCCn1c(=O)c(C(=O)Nc2nnc(CC(C)C)s2)c(O)c2ccccc21	-11.1	-0.1	0.1	-4.0	·	·
COc1ccc(C2C([N+](=O)[O-])=C(N)Oc3c2c(=O)oc2ccccc32)cc1OC (stereo not drawn)	-6.7	0.0	0.8	18.9	·	·
CN1CCN(Cc2ccc([N+](=O)[O-])o2)CC1	-2.5	-0.2	-0.5	47.7	·	·
O=C(c1ccncc1)N1CCN(C2C3CC4CC(C3)CC2C4)CC1 (stereo not drawn)	11.4	0.2	1.1	75.6*	-3.0	-2.6
CCOC(=O)C1C2NC(=S)N(c3ccccc3C)C1(C)Oc1c(OCC)cccc12 (stereo not drawn)	7.6	-0.5	-1.6	60.2*	33.5*	36.0*
CCc1c(C(=O)NC2CC2)c(=O)cc(C)n1CC1CCCN1CC (stereo not drawn)	-8.6	0.0	2.0	-5.1	·	·
CC12C=CC(O1)C1C(=O)N(c3ccc4c(c3)OCO4)C(=O)C12 (stereo not drawn)	10.9	-0.2	-1.2	-1.4	·	·
CCOC(=O)CN1C(=O)C2(C(C#N)=C(N)OC(C)=C2C(=O)OCC)c2ccccc21 (stereo not drawn)	-0.3	0.0	0.5	-2.9	·	·
COc1cccc(CN2CCN(Cc3ccc(Br)cc3)CC2)c1	-7.9	-0.4	-1.5	69.7*	4.0	15.0
Cc1cccc(N2CCN(CC(=O)Nc3ccc(Cl)cc3C(=O)c3ccccc3Br)CC2C)c1 (stereo not drawn)	-18.6	0.0	-0.6	-2.4	·	·
Cc1ccccc1N1CCN(Cc2ccc([N+](=O)[O-])cc2)CC1	-2.5	-0.2	0.4	0.5	·	·
COCCOC(=O)C1=C(C)OC(N)=C(C#N)C12C(=O)N(C)c1ccccc12 (stereo not drawn)	5.1	-0.1	-0.3	-0.1	·	·
CSc1ccc(CN2CCN(Cc3ccccc3)CC2)cc1	5.0	-0.6	1.4	53.8*	8.3	2.0
SMILES	TEAD-YAP inh	FBW7 activator	GPR151 activ	MITF inh	MITF confirm	AS interf ctr	others
CCC(C)N1CCN(Cc2cc(OC)c(OC)cc2OC)CC1 (stereo not drawn)	-4.9	-0.3	-1.1	64.2*	-0.6	2.0
CC(C)N1CCN(Cc2cccc(Br)c2)CC1	12.4	-0.1	-0.3	81.5*	14.1	12.7
Cc1ccc(CN2CCN(Cc3ccccc3Cl)CC2)cc1	-7.9	0.0	0.7	58.6*	-2.9	0.6
CN1CCN(Cc2ccccc2Cl)CC1	14.5	-0.2	-0.1	64.1*	2.7	7.0
COc1cc(CN2CCN(Cc3ccccc3)CC2)cc(Br)c1O	-3.8	0.0	-0.6	50.7*	2.8	15.8
CCN1CCN(Cc2ccc(OC)cc2OC)CC1	-5.2	-0.1	0.0	5.8	·	·
OCCN1CCN(Cc2ccc(Cl)cc2)CC1	3.8	-0.1	-0.1	67.5*	-1.4	4.7
OCCN1CCN(Cc2ccc(Br)cc2)CC1	6.5	0.0	1.1	66.5*	-3.3	3.2
N/C(=N\[N+](=O)[O-])N/N=C\c1ccc(-c2ccccc2C(=O)O)o1	14.2	-0.1	1.1	1.7	·	·
COc1ccccc1CN1CCN(C(C)C)CC1	-10.5	0.0	0.9	66.9*	9.1	8.9
CCN1CCN(Cc2cccc(Br)c2)CC1	5.0	0.5	0.6	16.1	·	·
Cc1ccc(S(=O)(=O)Nc2ccc(C(=O)N3CCC(=O)CC3)cc2)cc1C	0.5	0.0	0.7	-5.3	·	·
CN1CCN(Cc2ccc([N+](=O)[O-])s2)CC1	-2.2	0.1	2.6	56.0*	6.5	12.1
CCC(C)N1CCN(C(=O)COc2ccc(C)cc2)CC1 (stereo not drawn)	7.6	0.1	-1.2	54.3*	10.0	15.7
CCC(C)N1CCN(Cc2ccc(OC)c(OC)c2OC)CC1 (stereo not drawn)	4.0	-0.2	0.0	69.3*	-0.5	-6.8
Cc1ccc(Cn2nnnc2CN2CCC(n3c(C)nc4cc(F)ccc43)CC2)cc1	-0.2	0.1	-0.3	-1.0	·	·
CN(C)c1cccc(N2Cc3ccccc3C2=N)c1	-1.1	0.0	0.2	23.0	·	·
O=c1c2ccccc2[nH]c(=S)n1-c1cccc(F)c1	-0.5	0.0	0.1	-8.4	·	·
Cc1nnc(SCC(=O)Nc2ccc(C#N)c(Cl)c2)n1N	8.3	0.0	1.3	8.3	·	·
CCOc1ccc(CN2CCN(CCO)CC2)cc1	-2.6	-0.2	1.9	41.6	·	·
COc1cccc(CN2CCN(Cc3ccc(F)cc3)CC2)c1	-18.4	-0.2	-1.1	72.1*	9.8	13.8
CN1CCN(Cc2ccc3c(c2)OCO3)CC1	2.6	0.0	-0.8	35.2	·	·
COc1ccc(CN2CCN(Cc3ccccc3Cl)CC2)cc1	3.2	-0.1	-0.5	80.8*	0.2	8.6
OCCN1CCN(Cc2cccc(Br)c2)CC1	7.5	-0.1	-0.1	91.3*	-0.3	0.6
O=[N+]([O-])c1cccc(CN2CCN(c3ccccc3)CC2)c1	3.7	-0.2	0.4	36.2	·	·
COc1cccc(CN2CCN(c3ccc(F)cc3)CC2)c1	8.1	0.0	0.3	43.5	·	·
